# Source: the antibiotic and cytotoxicity screens of Wong et al. (2023)
# The campaign covered roughly 39,000 compounds. About 3,300 (8.5%) were called active. This excerpt belongs to a sample that is enriched for actives.
# System: HepG2
# Assay: cytotoxicity call (relative viability < 0.9)
# Settings: 10 µM
row,Compound,cytotoxicity call
1,C[C@H](CO)N1C[C@H](C)[C@@H](CN(C)CC2CC2)OCCCC[C@H](C)Oc2ccc(NC(=O)Nc3ccc(F)cc3)cc2C1=O,inactive
2,O=C(O)CCCN1C(=O)CSC1=S,inactive
3,COC(=O)c1c(CC[C@@H](CO)NC(=O)NCCn2cc(C3(O)CCCC3)nn2)oc(C(C)=O)c1C(=O)OC,inactive
4,C[C@H](CO)N1C[C@H](C)[C@H](CN(C)CC2CCCCC2)OCCCC[C@H](C)Oc2ccc(NC(=O)Nc3cccc4ccccc34)cc2C1=O,active
5,O=C(NCc1nc2ccccc2[nH]1)C1=C[C@H](c2ccc(Br)cc2)C[C@H](OCc2ccc(CO)cc2)O1,inactive
6,C[C@@H]1CN([C@H](C)CO)C(=O)c2cc(NC(=O)Cc3ccccc3)ccc2O[C@@H](C)CCCCO[C@H]1CN(C)S(=O)(=O)c1ccc(Cl)cc1,inactive
7,C[C@@H]1CCCCO[C@@H](CN(C)C(=O)Nc2cccc3ccccc23)[C@H](C)CN([C@H](C)CO)C(=O)c2cc(NS(=O)(=O)c3ccc(Cl)cc3)ccc2O1,active
8,COc1ccc(S(=O)(=O)Nc2ccc3c(c2)C(=O)N([C@@H](C)CO)C[C@@H](C)[C@H](CN(C)S(=O)(=O)c2ccc(Cl)cc2)OCCCC[C@@H](C)O3)cc1,inactive
9,COc1ccc(CN(C)C[C@H]2OCCCC[C@@H](C)Oc3ccc(NS(=O)(=O)c4ccc(Cl)cc4)cc3C(=O)N([C@@H](C)CO)C[C@@H]2C)cc1,inactive
10,C[C@H]1CN([C@@H](C)CO)C(=O)c2c(c3ccccc3n2C)-c2ccccc2CO[C@H]1CN(C)Cc1ccc2c(c1)OCCN2C,inactive
11,C[C@@H]1CN([C@@H](C)CO)C(=O)c2cc(NC(=O)Nc3ccc4c(c3)OCO4)ccc2O[C@@H]1CN(C)Cc1ccc(-c2ccccc2)cc1,active
12,CC(C)(C)NC(=O)C1CN(Cc2cccnc2)CCN1CC(O)CC(Cc1ccccc1)C(=O)NC1c2ccccc2CC1O (stereo not given),active
13,C[C@@H]1CN([C@H](C)CO)C(=O)c2cc(NC(=O)Nc3ccc(C(F)(F)F)cc3)ccc2O[C@@H]1CN(C)Cc1ccc(Oc2ccccc2)cc1,active
14,C[C@H](CO)N1C[C@H](C)[C@H](CN(C)Cc2ccc(Cl)c(Cl)c2)Oc2ccc(NC(=O)Nc3ccc4c(c3)OCO4)cc2C1=O,inactive
15,CCCCOc1ccc(C(=O)CCN2CCCCC2)cc1.Cl,active
16,C[C@H](CO)N1C[C@H](C)[C@H](CN(C)Cc2ccc(C(=O)Nc3ccccc3N)cc2)Oc2c(NS(=O)(=O)c3cn(C)cn3)cccc2C1=O,inactive
17,C[C@@H]1CN([C@H](C)CO)C(=O)c2cc(NC(=O)NC3CCCCC3)ccc2O[C@@H](C)CCCCO[C@H]1CN(C)Cc1ccc(C(F)(F)F)cc1,inactive
18,C[C@H]1CN([C@@H](C)CO)C(=O)c2cccc(NC(=O)Nc3cccc4ccccc34)c2O[C@H]1CN(C)Cc1ccc2c(c1)OCO2,inactive
19,CC(C)CN1C[C@@H]2CCNCC[C@H]2S1(=O)=O,inactive
20,O=C(/C=C/c1ccccc1)c1ccc(O[C@@H]2O[C@H](CO)[C@@H](O)[C@H](O)[C@H]2O)cc1O,inactive
21,COc1ccc(S(=O)(=O)Nc2ccc3c(c2)C(=O)N([C@H](C)CO)C[C@H](C)[C@@H](CN(C)C(=O)Nc2cccc4ccccc24)O3)cc1,inactive
22,C[C@@H]1CN([C@@H](C)CO)C(=O)c2c(c3ccccc3n2C)-c2ccccc2CO[C@@H]1CN(C)Cc1ccc(Cl)c(Cl)c1,inactive

row,Compound,cytotoxicity call
1,O=C(c1ccc(Cl)cc1)c1coc2c1cc(O)c1ccccc12,active
2,C[C@H](CO)N1C[C@H](C)[C@@H](CN(C)S(=O)(=O)c2cn(C)cn2)Oc2ccc(N(C)C)cc2CC1=O,inactive
3,C[C@H]1CN([C@@H](C)CO)C(=O)c2cc(NS(=O)(=O)c3cn(C)cn3)ccc2O[C@H]1CN(C)S(=O)(=O)c1ccccc1,inactive
4,C[C@H](CO)N1C[C@H](C)[C@H](CN(C)S(=O)(=O)c2ccc(Cl)cc2)Oc2ccc(NC(=O)C3CC3)cc2CC1=O,inactive
5,COc1ccc(NC(=O)Nc2ccc3c(c2)C(=O)N([C@@H](C)CO)C[C@@H](C)[C@@H](CN(C)S(=O)(=O)c2ccc(OC)cc2)OCCCC[C@@H](C)O3)cc1,inactive
6,C[C@H](CO)N1C[C@H](C)[C@@H](CN(C)C(=O)Nc2cccc3ccccc23)OCCCC[C@H](C)Oc2ccc(NC(=O)CCC(F)(F)F)cc2C1=O,active
7,C[C@@H]1CN([C@H](C)CO)C(=O)c2cc(NC(=O)Cn3cnnn3)ccc2O[C@H]1CN(C)C(=O)NC1CCCCC1,inactive
8,C[C@@H]1CN([C@@H](C)CO)C(=O)c2c(c3ccccc3n2C)-c2ccccc2CO[C@H]1CN(C)S(=O)(=O)c1ccc(C(F)(F)F)cc1,inactive
9,CC1(C)C=C(C(=O)N2CCOCC2)C(C)(C)N1,inactive
10,C[C@@H]1CCCCO[C@@H](CN(C)Cc2ccncc2)[C@H](C)CN([C@H](C)CO)C(=O)c2cc(NS(=O)(=O)c3ccc(Cl)cc3)ccc2O1,inactive
11,O=C(N[C@@H]1CC(=O)N(C2CC2)C1)C1CCC1,inactive
12,COc1ccccc1S(=O)(=O)N1C[C@@H](O)COC[C@@H]2O[C@@H](CC(=O)O)CC[C@H]21,inactive
13,C[C@@H]1CN([C@H](C)CO)C(=O)c2cc(NC(=O)C3CCCCC3)ccc2O[C@@H](C)CCCCO[C@H]1CN(C)Cc1ccc(C(F)(F)F)cc1,inactive
14,CC(C)N1C[C@H](C)[C@@H](CN(C)Cc2ccc(Cl)cc2)Oc2c(NC(=O)c3ccncc3)cccc2C1=O,inactive
15,O=C(Cc1ccccc1)Nc1ccccc1Sc1ccccc1,inactive
16,COc1ccc(S(=O)(=O)Nc2ccc3c(c2)C(=O)N([C@H](C)CO)C[C@@H](C)[C@@H](CN(C)CC2CCCCC2)OCCCC[C@H](C)O3)cc1,inactive
17,O=C(C[C@H]1C[C@@H]2c3cc(NC(=O)NC4CCCC4)ccc3O[C@@H]2[C@@H](CO)O1)NCc1ccc(-c2ccccc2)cc1,active
18,CCC(=O)Nc1ccc2c(c1)OC[C@H](C)N(C(=O)CN1CCOCC1)C[C@H](C)[C@@H](OC)CN(C)C2=O,inactive
19,CCc1c(O)cc(O)c(C(=O)c2ccc(OCCN3CCOCC3)c(OC)c2)c1CC(=O)N(CCOC)CCOC,active
20,COc1ccc(S(=O)(=O)N(C)C[C@H]2OCCCC[C@H](C)Oc3ccc(NC(=O)Nc4ccc(C(F)(F)F)cc4)cc3C(=O)N([C@@H](C)CO)C[C@@H]2C)cc1,inactive
21,C[C@@H]1CCCCO[C@H](CN(C)S(=O)(=O)c2cccs2)[C@@H](C)CN([C@H](C)CO)C(=O)c2cc(NC(=O)Nc3ccc(F)cc3)ccc2O1,inactive
22,C[C@@H]1CCCCO[C@H](CN(C)Cc2ccncc2)[C@@H](C)CN([C@H](C)CO)C(=O)c2cc(NC(=O)Nc3ccccc3)ccc2O1,inactive

row,Compound,cytotoxicity call
1,O=C(c1cn(Cc2cncn2Cc2ccc(Br)cc2)cc1-c1cccc2ccccc12)N1CCOCC1,active
2,C[C@@H]1CN([C@H](C)CO)S(=O)(=O)c2ccc(C#CCC3CCCC3)cc2O[C@@H]1CN(C)C(=O)CN(C)C,inactive
3,C[C@@H]1CCCCO[C@@H](CN(C)C(=O)NC2CCCCC2)[C@H](C)CN([C@H](C)CO)C(=O)c2cc(NC(=O)CCC(F)(F)F)ccc2O1,inactive
4,C[C@H]1CN([C@@H](C)CO)C(=O)c2cc(C#Cc3ccncc3)cnc2O[C@H]1CN(C)C(=O)c1ccccc1F,inactive
5,C=CCC[C@H](Cc1ccc(F)cc1)C(=O)OC[C@@H](NC(=O)[C@H](CC=C)CC(=O)N(CCO)Cc1ccccc1)c1ccccc1,inactive
6,C[C@H](CO)N1C[C@H](C)[C@H](CN(C)Cc2ccc(C(F)(F)F)cc2)OCCCC[C@H](C)Oc2ccc(NC(=O)CCC(F)(F)F)cc2C1=O,inactive
7,C[C@@H]1CN([C@@H](C)CO)C(=O)c2cc(NC(=O)c3ccncc3)ccc2O[C@@H]1CN(C)Cc1ccc(-c2ccccc2)cc1,inactive
8,O=C(NO)c1ccc(C(=O)N/N=C/[C@H](O)[C@H](O)[C@@H](O)[C@@H](O)CO)cc1,inactive
9,CCS(=O)(=O)N1C[C@]2(CN(C2)C(=O)Nc2ccc(cc2)F)c2c(n(c3cc(ccc23)OC)C)[C@H]1CO,inactive
10,C[C@H]1CN([C@@H](C)CO)C(=O)c2ccccc2-c2ccccc2CO[C@@H]1CN(C)Cc1ccccc1C(F)(F)F,inactive
11,COc1ccc(NC(=O)Nc2ccc3c(c2)C(=O)N([C@@H](C)CO)C[C@@H](C)[C@@H](CN(C)S(=O)(=O)c2ccc(C)cc2)OCCCC[C@@H](C)O3)cc1,inactive
12,C[C@@H]1CN([C@H](C)CO)C(=O)c2cccc(NC(=O)Nc3ccc(F)cc3)c2O[C@@H]1CN(C)Cc1ccc(Oc2ccccc2)cc1,active
13,COc1ccc(S(=O)(=O)Nc2ccc3c(c2)CC(=O)N([C@@H](C)CO)C[C@H](C)[C@H](CN(C)S(C)(=O)=O)O3)cc1,inactive
14,CN1CCN(C(=O)C[C@H]2CC[C@H]3[C@H](COc4ccc(NC(=O)C5CCOCC5)cc4C(=O)N3C)O2)CC1,inactive
15,O=C(c1cccnc1)N1CCOCC1,active
16,C[C@@H](Oc1cc(-n2cnc3ccc(CN4CCN(C)CC4)cc32)sc1C(N)=O)c1ccccc1C(F)(F)F,active
17,NCCCCCCNC(=O)[C@H]1C[C@H]2C(=O)N[C@@H](CCCCN)C(=O)N2[C@H]1c1ccc(O)cc1,inactive
18,C[C@@H]1CN([C@H](C)CO)C(=O)c2cc(NS(=O)(=O)c3cccs3)ccc2O[C@@H](C)CCCCO[C@@H]1CN(C)CC1CCCCC1,inactive
19,O=C(C[C@@H]1CC[C@@H](NC(=O)Cc2ccccn2)[C@@H](CO)O1)NCCCN1CCOCC1,inactive
20,CC(=O)c1cccc(C(F)(F)F)c1,inactive
21,COc1ccc(NC(=O)Nc2ccc3c(c2)CC(=O)N([C@H](C)CO)C[C@@H](C)[C@H](CN(C)Cc2ccc(C(F)(F)F)cc2)O3)cc1,inactive
